# High-throughput results: PubChem, The Scripps Research Institute Molecular Screening Center
# TEAD-YAP block – TEAD-YAP interaction inhibition. HEK-TIYL cells, TEAD-Gal4/YAP UAS-luciferase luminescence. inhibition, % at 9.12 µM. actives 1.4% (n = 640,000). AID 1259422; in the data active = inhibition above about 32%;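 also: 0% = median of test compound wells and 100% = reference inhibitor wells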
# MITF inh – blocks human microphthalmia-associated transcription factor. O75030. AlphaScreen MITF homodimerization, bead proximity signal. inhibition, % at 2.6 µM. actives 0.91% (n = 650,000). AID 1259374; in the data active = inhibition above about 50%;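 also: 0% = vehicle wells with protein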
# GPR151 ag – activates the human receptor GPR151; Q8TDV0; PathHunter beta-arrestin GPR151 cells, luminescence; actives 1% (n = 650,000); activation, % at 11.2 µM; in the data active = activation above about 4.9%;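 also: 0% = median of compound wells and 100% = cells with positive control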
# Target sequence (Q8TDV0 whole entry, looked up): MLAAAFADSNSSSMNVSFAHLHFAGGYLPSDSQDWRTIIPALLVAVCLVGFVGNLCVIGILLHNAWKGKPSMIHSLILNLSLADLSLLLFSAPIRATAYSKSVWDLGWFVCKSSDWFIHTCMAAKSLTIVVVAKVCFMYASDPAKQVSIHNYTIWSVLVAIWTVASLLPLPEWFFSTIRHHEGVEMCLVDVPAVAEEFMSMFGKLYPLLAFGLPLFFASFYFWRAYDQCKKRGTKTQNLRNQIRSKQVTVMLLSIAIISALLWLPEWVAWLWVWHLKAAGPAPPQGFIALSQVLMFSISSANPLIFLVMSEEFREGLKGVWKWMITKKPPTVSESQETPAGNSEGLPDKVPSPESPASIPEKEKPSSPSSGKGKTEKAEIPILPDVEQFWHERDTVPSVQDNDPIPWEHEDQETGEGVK
# FBW7 activator – human FBW7 E3 ligase activation, primary screen; AID 1259310; normalized activity (activation), % at 26.1 µM; Q969H0; actives 0.13% (n = 650,000); AlphaScreen FBW7–phospho-cyclin E peptide binding, activator screen; in the data active = normalized activity above about 1.9%;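 also: purified mutant Fbw7 with reduced substrate affinity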
# * marks the source's active call; other numbers are inactive results; nt = not tested or not shown. Shown are actives, neighbours in structure and some others; about 3.5% of the full set was active somewhere.
SMILES,TEAD-YAP block,MITF inh,GPR151 ag,FBW7 activator
COc1ccc(N2C(=O)CC(Sc3ccccc3C(=O)O)C2=O)cc1 (centres undefined),12,6,1,0
Brc1ccc(-c2c[n+]3c(n2-c2ccccc2)SCC3)cc1,3,-11,-1,0
Cc1sc2ncn(CC(=O)NCC(=O)NCc3ccccn3)c(=O)c2c1C,-2,14,-1,0
Oc1ccc(CCNc2nc(Nc3ccccc3)nc3c2ncn3-c2ccsc2)cc1,38*,-113,0,0
CC(C(=O)N/N=C/c1cc([N+](=O)[O-])ccc1O)n1nnc2ccccc21 (centres undefined),6,86*,-1,0
COc1cc(C(=O)c2cc(Br)ccc2N)cc(OC)c1OC,51*,13,0,0
CNc1nc(-c2ccc3c(c2)CCN3C(C)=O)c(C)s1,-47,22,1,1
CCOc1ccc(/C=C/C(=O)Nc2ccc(I)cc2)cc1,-7,-21,-1,0
CCCCCOc1ccc(N/C(N)=N/c2nc(C)cc(C)n2)cc1,37*,-2,1,0
O=C(Nc1ccc(Br)cc1)c1ccc(F)c(S(=O)(=O)NCc2ccco2)c1,43*,-4,0,0
CCN(CC)S(=O)(=O)c1cccc(C(=O)Nc2cccc(NC(=O)c3cccc(S(=O)(=O)N(CC)CC)c3)n2)c1,12,2,0,0
CC(C)Oc1ccc(/C=N/NS(=O)(=O)c2ccccc2)cc1,-6,7,0,0
CCCCOc1ccc(/C=N/NC(=O)c2c(C)nnn2-c2nonc2N)cc1,-1,6,-1,0
CN(C)CCNC(=S)Nc1ccccc1,-1,12,-1,1
O=C(Cc1ccc2c(c1)OCO2)Nc1cc(Nc2ccccc2-c2nn[nH]n2)c(F)cn1,-9,-12,0,0
CC(=O)Nc1ccc(-c2csc(NC(=O)COc3ccccc3)n2)cc1,-6,9,0,0
CCCC(=O)NC(c1ccc(Cl)cc1Cl)c1ccc2cccnc2c1O (centres undefined),63*,26,-1,-1
CCOC(=O)c1c(NC(=O)CCc2ccccc2)sc2c1CCCCC2,8,18,2,0
Clc1cccc(Nc2nc3nonc3nc2N2CCOCC2)c1,57*,3,1,0
Cc1cccc(N2CCN(C(c3ccncc3)c3nnnn3C(C)(C)C)CC2)c1C (centres undefined),62*,-7,-4,0
C/C(=N\N=C(N)N)c1ccc(N2CCOCC2)cc1,52*,-6,0,0
CCOc1ccc(C2Oc3c(cc(Br)cc3OC)C=C2[N+](=O)[O-])cc1OC (centres undefined),62*,23,-1,0
COCCNCCCOc1c(C)cccc1C(C)(C)C,5,19,0,0
COC(=O)c1ccc(COc2ccc(C=O)cc2OC)cc1,-32,-1,0,0
CCOC(=O)C1=C(C)N=c2s/c(=C/c3ccccc3)c(=O)n2C1c1cccs1 (centres undefined),-4,23,-1,0
SMILES,TEAD-YAP block,MITF inh,GPR151 ag,FBW7 activator
Nc1nnc(CC(=O)N2CCCCC2)s1,5,12,-1,2.1*
Clc1ccc(-c2cn3c4ccccc4nc3n2CCCNC2CCCCC2)cc1,-13,-17,3,3.1*
COc1ccc(/C=N/NC(=S)Nc2cccc(C(=O)O)c2)c(OC)c1,4,-4,-2,0
O=C(CN1C(=O)COc2ccc(Cl)cc21)Nc1ccccc1Cl,-7,10,1,0
N/C(=N\OC(=O)c1sc2ccccc2c1Cl)c1ncon1,40*,17,0,1
Cc1ccc(/C=N/NC(=O)c2ccccc2O)c(O)c1,25,9,0,0
c1cc(Nc2nc3ncnc(Nc4ccc(N5CCOCC5)cc4)c3[nH]2)ccn1,43*,15,-2,0
Oc1c(C(Nc2ccccc2)c2ccccn2)ccc2cccnc12 (centres undefined),18,94*,-1,-2
C/C(=N\O)c1oc2ccc3c(C)cc(=O)oc3c2c1C,6,0,0,0
CC(=O)c1cn(CC(=O)Nc2cccc(C)c2C)c2ccccc12,40*,-2,0,0
COc1ccc2cc(/C=N/OC(=O)Nc3ccccc3)ccc2c1,-15,16,1,0
CC(C)(C)c1nnc2sc(SCC(=O)NCCN3C(=O)CSC3=O)nn2c1=O,-3,-6,1,0
COc1ccc2ccccc2c1/C=C1/C(=O)NC(=O)N(Cc2ccco2)C1=O,4,76*,-1,0
OCCCNc1ncnc2scc(-c3ccc(F)cc3)c12,2,-9,1,0
Cc1ccc(S(=O)(=O)NCCOc2ccc(Cl)cc2)cc1[N+](=O)[O-],4,3,0,1
COc1ccc(-c2cc(Nc3ccc(Oc4ccccc4)cc3)nc(N)n2)cc1,-2,8,5,0
COc1cc(Nc2nccn3c(-c4ccc5ccccc5c4)cnc23)cc(OC)c1OC,54*,-9,2,0
CN1CCN(C(=O)c2ccc(-c3nc(NC4CC4)c4ncn(-c5ccccc5)c4n3)cc2)CC1,41*,3,2,0
CCc1nc2sc(C(c3ccc(F)cc3)N3CCC(C)CC3)c(O)n2n1 (centres undefined),1,17,1,0
O=C(CSc1nc(=O)n(CCN2CCOCC2)c2c1CCCC2)Nc1cccc2ccccc12,6,-3,1,0
Cn1ccnc1C1(O)CC2CCC(C1)N2C(=O)N1CCOCC1 (centres undefined),8,16,0,0
Cc1ccc(C(=O)NC(=S)Nc2cccc(C(=O)O)c2)cc1,75*,2,-6,0
CCNC(=O)N1CCCC(c2nnc(-c3ccc(OC)cc3)s2)C1 (centres undefined),16,10,-4,0
CCOc1cc(CN2CCN(Cc3cc(OC)c(OC)cc3OC)CC2)ccc1OC,5,7,0,0
CCn1c(SCC(=O)Nc2ccc(Cl)cc2)nnc1-c1ccccc1N,10,6,-1,0
Cc1onc(-c2c(Cl)cccc2Cl)c1C(=O)N1CCN(c2cccc(C(F)(F)F)c2)CC1,54*,16,1,0
CC1=C(C(=O)OCCc2ccccc2)C(c2cccc(C)c2)C2=C(CCCC2=O)N1 (centres undefined),-2,0,2,0
CCOC(=O)c1c(-c2ccc(OC)cc2)oc2ccc(OCc3ccc(C)cc3)cc12,1,13,-1,0
CN(CCC#N)C(C(=O)NC1CCCCC1)c1ccccc1 (centres undefined),8,14,-1,0
O=C(O)CCCCN1C(=O)CSC1=S,38*,24,-1,0
